# Screens as filed in PubChem.
# Compounds with a hit are over-represented: about 5.4% of the library has one in this group of screens.
# SKKanGAS inh: S. pyogenes SKKanGAS growth inhibitors in kanamycin, primary screen, streptokinase expression inhibitor project, SKKanGAS strain, BacTiter-Glo luminescence; 6 h; inhibition, % at 7.5 µM; 1.3% of 300,000 active; AID 1662, 2009;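 active = mean replicate score, as percent of positive control median, at least 50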;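 also: strain carries kanamycin resistance gene driven by streptokinase promoter and grows in 40 µg/ml kanamycin; loss of luminescence reflects streptokinase promoter inhibition or plain growth inhibition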
# Beta apoptosis: inhibitors of cytokine-induced beta cell apoptosis, primary screen, luminescence; AID 435005, 2010; INS-1E cytokine-induced death, ATP luminescence, 48 h; percent of positive-control rescue, neutral wells zero; 0.8% of 300,000 active; protection from apoptosis, % (test concentration not listed);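 active = Every replicate reaches about 75%, or at least half do and their mean reaches it too, limit read from the data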;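 also: higher means more ATP so stronger rescue from cytokine killing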
# CSC inhib: cancer stem cell viability inhibitors, primary screen, luminescence. cancer stem cell-like cells viability. inhibition, % at 7.5 µM. 1.1% of 300,000 active; in the data active = inhibition above about 75%; tested in HMLE shEcad cells
# Mdm2 MdmX PPI: inhibitors of human Mdm2-MdmX association, primary screen, cell-based, luminescence, split luciferase, SaOS-2, uHTS; Protein Mdm4 (Homo sapiens) + E3 ubiquitin-protein ligase Mdm2 (Homo sapiens), …; SaOS-2 split-luciferase Mdm2/MdmX complementation; inhibition, % at 8 µM; 3% of 330,000 active; AID 485346, 2010;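 active = inhibition of at least 50% at 8 µM in the primary screen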
# Target sequence (O15151 whole entry, looked up): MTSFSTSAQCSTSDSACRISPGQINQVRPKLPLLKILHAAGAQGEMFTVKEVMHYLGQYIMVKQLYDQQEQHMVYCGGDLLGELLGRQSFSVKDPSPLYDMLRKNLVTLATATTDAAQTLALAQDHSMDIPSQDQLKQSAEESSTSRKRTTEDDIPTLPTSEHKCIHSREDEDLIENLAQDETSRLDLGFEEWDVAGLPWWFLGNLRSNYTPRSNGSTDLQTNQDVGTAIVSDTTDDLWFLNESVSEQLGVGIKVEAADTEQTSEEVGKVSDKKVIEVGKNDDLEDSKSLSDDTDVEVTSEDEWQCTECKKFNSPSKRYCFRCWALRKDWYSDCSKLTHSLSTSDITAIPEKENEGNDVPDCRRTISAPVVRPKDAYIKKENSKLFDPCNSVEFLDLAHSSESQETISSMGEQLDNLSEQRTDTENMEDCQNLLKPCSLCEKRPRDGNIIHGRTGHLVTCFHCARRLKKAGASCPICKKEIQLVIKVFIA
# Target sequence (Q00987 whole entry, looked up): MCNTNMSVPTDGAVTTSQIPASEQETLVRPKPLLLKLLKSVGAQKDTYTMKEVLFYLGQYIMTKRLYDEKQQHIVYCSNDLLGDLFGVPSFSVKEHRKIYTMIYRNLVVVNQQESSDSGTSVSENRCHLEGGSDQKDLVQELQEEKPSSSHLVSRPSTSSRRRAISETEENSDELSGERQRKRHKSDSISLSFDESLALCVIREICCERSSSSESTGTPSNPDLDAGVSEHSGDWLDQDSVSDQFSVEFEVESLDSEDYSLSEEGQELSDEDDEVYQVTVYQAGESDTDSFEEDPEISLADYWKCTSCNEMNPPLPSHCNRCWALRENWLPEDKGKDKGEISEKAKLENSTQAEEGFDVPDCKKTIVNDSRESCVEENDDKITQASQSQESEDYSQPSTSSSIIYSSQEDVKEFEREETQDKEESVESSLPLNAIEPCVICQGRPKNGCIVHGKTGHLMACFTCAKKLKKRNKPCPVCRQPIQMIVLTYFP
# MPTP inh: mitochondrial permeability transition pore inhibitors, primary screen, biochemical, isolated mouse mitochondria, absorbance. Ca2+ swelling absorbance, 30 min. inhibition, % at 10 µM. 1.4% of 360,000 active;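 active = inhibition of 50% or more, scaled per plate between neutral and stimulator controls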
# Calb FLC: C. albicans growth inhibition with fluconazole, primary screen, CaCi-2 strain, Alamar Blue fluorescence | C. albicans CaCi-2 (fluconazole-resistant clinical isolate) + fluconazole, 48 h | growth inhibition, % (no concentration beside the values) | 0.57% of 300,000 active | AID 1979, 2009;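 active = growth inhibition above about 58% in most replicates, limit read from the data, passing the limit was not always enough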;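 also: all wells also contain fluconazole at 8 µg/ml as a sub-toxic cotreatment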
# Mdm2-MdmX conf: Mdm2-MdmX complex disruptors, retested hits, confirmation, luminescence, single concentration; shares compounds with Mdm2 MdmX PPI; Mdm2-MdmX binding, luminescent assay; inhibition, % at 8 µM; 55% of 10,000 active; AID 489028, 2010; in the data active = inhibition above about 40%
# Full FLuc ctr: full-length luciferase signal inhibition, confirmation, counter-screen for Mdm2/MdmX interaction inhibitor project, cell-based, single concentration, SaOS-2; shares compounds with Mdm2 MdmX PPI; SaOS-2 full-length luciferase counterscreen, luminescence; inhibition, % at 8 µM; 77% of 6,200 active; AID 504607, 2011;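 active = mean inhibition at 8 µM reaching about 37%, which flags the compound as non-specific, limit read from the data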;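 also: p53-null SaOS-2 cells with luciferase driven by a doxycycline-inducible promoter; compound on cells about two nights before reading with doxycycline added after day one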
# A number is an active result; 0 = inactive; - = not tested or not shown.
SMILES,SKKanGAS inh,Beta apoptosis,CSC inhib,Mdm2 MdmX PPI,MPTP inh,Calb FLC,Mdm2-MdmX conf,Full FLuc ctr
CC(C)c1cc(C(=O)Nc2cccc(C(F)(F)F)c2)no1,0,0,0,0,0,0,-,-
O=C(Nc1nnc(-c2cc(Cl)ccc2Cl)o1)C1=COCCO1,0,0,0,0,0,0,-,-
CC(C)(C)OC(=O)N1CCCC(C(=O)Nc2cccc(C(=O)NCc3ccccc3)c2)C1 (stereo unspecified),-,-,-,-,0,-,-,-
CCCCC(=O)NC(c1ccccc1)c1ccc2cccnc2c1O (stereo unspecified),0,99,110,72,0,89,88,50
CC(C)C[C@H]1COc2cc(N3CC[C@@H](O)C3)ccc2S(=O)(=O)N1,-,-,-,-,0,-,-,-
Cc1cc(C(=O)Nc2ccc(Cl)cc2)c(C)n1-c1ccccc1,0,-,0,88.8,0,0,89.0,0
COc1ccc(C(=O)NCCc2nnc3ccc(SCC(=O)NCCc4ccc(OC)c(OC)c4)nn23)cc1,0,0,0,0,0,0,-,-
CN(C)S(=O)(=O)Oc1ccccc1C(=O)Nc1cccc(C(F)(F)F)c1,0,0,0,0,0,0,-,-
S=C(NCc1cccnc1)Nc1ccc2c(c1)OCO2,0,0,0,0,0,0,-,-
COc1ccc(CNC(=O)c2cc(=O)c3cc(C)ccc3o2)cc1,0,0,0,0,0,0,-,-
CCCCC(=O)NC(c1ccccc1Cl)c1ccc2cccnc2c1O (stereo unspecified),69,106,99,80,0,0,90,0
COc1ccc(/C(C)=N/NC(=O)c2nnn(-c3nonc3N)c2-c2cccs2)cc1OC,0,0,0,59.1,0,0,0,-
COc1ccc(S(=O)(=O)Nc2ccccc2OC)cc1N=Nc1c(O)[nH]c(=S)[nH]c1=O,-,0,0,0,0,-,-,-
CC(=O)N/N=C/c1c(C)[nH]n(-c2ccccc2)c1=O,0,0,0,0,0,0,-,-
Cc1ccc(S(=O)(=O)C(C#N)c2nc3ccccc3nc2N2CC(C)OC(C)C2)cc1C (stereo unspecified),0,0,0,0,0,0,-,-
CC(C)N(C(=O)[C@H]1C[C@H](CC(=O)NCC23CC4CC(CC(C4)C2)C3)C(=O)N2CCc3c([nH]c4ccc(Cl)cc34)[C@]12C)C(C)C,-,-,-,92,0,-,50,73
COc1ccc(-c2noc(CSc3nc4sc(C)c(C)c4c(=O)n3-c3ccccc3)n2)cc1OC,0,0,0,50,0,0,0,-
Cc1nc(Nc2nc3c(c(=O)[nH]2)CCC3)nc2ccccc12,0,0,0,65,0,0,88,0
NC(=O)c1ccc(NC(=O)COC(=O)C2CC3C=CC2C3)cc1 (stereo unspecified),-,0,0,0,0,-,-,-
Cc1ccc(C2(c3ccc(C)cc3)NC(=O)N(CC(=O)NCCCN3CCCC3=O)C2=O)cc1,-,0,0,0,0,-,-,-
C[C@H]1CN(CCc2ccccc2)C(=O)[C@@H]1CC(=O)Nc1ccccc1,-,-,-,-,0,-,-,-
CCNC(=S)N(CCc1ccccc1C)Cc1cc2cc(OC)c(OC)cc2[nH]c1=O,0,0,0,0,0,0,-,-
COc1cc2c(cc1NC(=O)CSc1nnnn1-c1ccccc1)oc1ccccc12,0,0,0,71.3,0,0,0,-
Cc1cccc(CN2CCc3c(OCC(=O)NCc4ccco4)cccc3C2=O)c1,0,0,0,0,0,0,-,-
O=C(O)CCN1C(=O)/C(=C/c2cn(-c3ccccc3)nc2-c2cccs2)SC1=S,-,-,-,0,0,-,-,-
SMILES,SKKanGAS inh,Beta apoptosis,CSC inhib,Mdm2 MdmX PPI,MPTP inh,Calb FLC,Mdm2-MdmX conf,Full FLuc ctr
CCOc1ccccc1C1CC(=O)Nc2cc(C)c(C)cc21 (stereo unspecified),0,0,0,57,0,0,59,54
N/C(=N\OC(=O)C12CC3CC(CC(C3)C1)C2)c1ccncc1,0,-,0,83.7,0,0,0,-
COc1ccc(/C=C/C(=O)c2ccc(C(=O)/C=C/c3ccc(OC)c(OC)c3)cc2)cc1OC,0,-,-,54,0,0,0,-
O=c1cc(CO)oc(C(Nc2ccccn2)c2ccc(F)cc2)c1O (stereo unspecified),0,0,0,0,0,0,-,-
Nc1nc(-c2ccc(Cl)cc2)nc(-c2ccc(Cl)cc2)n1,0,0,0,57,0,0,40,61
Cc1ccc(S(=O)(=O)/N=C(/c2ccccc2)N2CCOCC2)cc1,0,0,0,0,0,0,-,-
CSC(=S)NCc1cccnc1,0,0,0,79.5,0,87.7,73.0,38.9
CCCC[C@H]1COCCS(=O)(=O)N1Cc1ccc(F)cc1,0,0,0,0,0,0,-,-
C#CC[N+](C)(C)CCCCCCCCCCCC,0,101,0,84,0,79,80,37
CCOc1ccc(S(=O)(=O)N(C)c2ccc(OCC(=O)NCCc3ccc(OC)cc3)cc2)cc1,0,0,0,0,0,0,-,-
Cc1ccc(C(=O)Nc2ccc(NC(=O)c3cccs3)cc2)cc1[N+](=O)[O-],0,0,0,87,0,0,0,107
C/C(=N\NC(=O)CCCNc1ccc(C)cc1)c1ccccn1,0,0,0,62,0,0,55,47
COc1ccccc1CNC(=O)c1sccc1C,0,0,0,0,0,0,-,-
COc1ccc(NC(=O)Cc2ccc(-c3ccccc3)cc2)cn1,0,0,0,51.9,0,0,54.5,62.0
CCOC(=O)C1CCN(c2nc3cc(OC)ccc3cc2C#N)CC1,0,0,0,0,0,0,-,-
Nc1nccc(-c2ccc(-n3cnc4ccccc43)cc2)n1,0,0,-,70,0,0,56,0
Cc1ccc2c(c1)C(=O)N1[C@H]3c4cc(C)ccc4OC[C@@H]3[C@H](c3ccccc3)[C@]1(C)C(=O)N2,-,0,0,54,0,-,43,38
CCN(Cc1ccccc1)C(=S)Nc1cc(C(=O)OC)ccc1C(=O)OC,0,0,0,0,0,0,-,-
NC(=O)Cn1c(=O)n(CCc2ccccc2)c(=O)c2c3c(sc21)CCCC3,0,0,0,58.3,0,0,0,-
CCC(=O)Nc1nonc1-c1nc2ccccc2n1CCC(C)C,0,0,0,50,0,0,56,56
O=[N+]([O-])c1cc([N+](=O)[O-])c(Oc2cccnc2Br)cc1NN1CCCCC1,0,0,0,56,0,0,0,-
COc1cc(NC(=O)c2cc(-c3ccccc3Cl)on2)cc(OC)c1OC,0,0,0,65,0,0,54,52
CCN1C(=O)[C@H]2[C@@H](c3ccc(-c4ccc(Cl)c(Cl)c4)cc3)N[C@@](Cc3ccccc3)(C(=O)OC)[C@H]2C1=O,0,0,0,57.0,0,0,0,-
